From PubChem BioAssay
The list is not random: actives were taken first. Their share in the collection is about 3.6%.
mHTT CaM bind: inhibitors of human mutant huntingtin-calmodulin interaction | AlphaScreen His-mHTT/GST-CaM binding, luminescence | inhibition, % at 15 µM | 190,000 compounds, 3.6% hits;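 note: 0% = both proteins with DMSO and 100% = one protein alone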
Pf apPOL block: Pf-apPOL DNA polymerase inhibition. inhibition, % at 10 µM. Recombinant Pf-apPOL, molecular beacon fluorescence, 1.5 h. 210,000 compounds, 0.25% hits. AID 1794808
Starred values were filed as active, the others as inactive; . = no result shown. Cut-off read from the data, not from the text of the source: active = inhibition above about 50%; inactive = the rest.

SMILES	mHTT CaM bind	Pf apPOL block
O=C(Nc1c2c(nn1-c1ccc(Cl)cc1)CS(=O)(=O)C2)c1ccco1	-2.0	-7.3
Clc1cccc(-c2cn3ccccc3n2)c1	3.5	-0.5
Cc1nc(NC(=O)CN(C)c2nc3c(C)ccc(C)c3s2)sc1C(=O)N(C)C	44.1	-12.8
O=C(Nc1cccc(F)c1)OCCCN1CCC2(CCC(c3ccccc3)CC2)C1 (centres undefined)	50.1*	-2.7
O=C(Cn1ccc2c(=O)[nH]ccc21)Nc1cccc(Cl)c1	21.1	78.6*
CCCCN(CC)C(=O)Cc1c(C(=O)O)[nH]c2ccccc12	-1.0	-8.8
Cc1cccc(-c2noc(C3CCN(CC(=O)Nc4ccccc4F)CC3)n2)c1	-7.1	-2.4
COCC(=O)N1CCCC2(C1)Nc1ccccc1NC2=NC(C)(C)C (centres undefined)	64.0*	0.3
CCC(=O)Nc1nc(C)c(-c2csc(Nc3ccccn3)n2)s1	41.0	-0.3
O=C1CSC(=Nc2ccc(C(=O)O)cc2)N1	-0.9	12.1
Cc1ccc(S(=O)(=O)N=C2C=C(NS(=O)(=O)c3ccccc3)C(=O)c3ccccc32)cc1	66.0*	5.2
O=C1CC(c2cccs2)CC2=C1C(c1ccc(F)cc1)Nc1ccccc1N2 (centres undefined)	18.0	-19.1
CCOc1ccc2c(c1)-c1c(sn(-c3ccc(OC)cc3)c1=S)C(C)(C)N2	94.2*	.
O=C1C(=O)N(Cc2c(F)cccc2Cl)c2ccc(Br)cc21	66.0*	0.1
CCOC(=O)c1cnc2nc(C)ccc2c1Nc1ccc(F)c(F)c1	33.7	-3.7
O=C1Nc2ccc(Cl)cc2/C1=C/c1ccc(Cl)cc1	35.0	1.4
Cc1ccc(/C=C2/C(=N)N3C(SCC(C)C)=NSC3=NC2=O)o1	-3.0	-17.1
O=C1CCC[C@@H]2[C@@H](Cc3ccccc3)[C@@H](Nc3ccccc3)C[C@@H]3CCN1[C@@H]32	70.3*	-4.6
COc1cc(Cl)ccc1C(=O)N1CCC(c2noc(-c3ccccc3OC)n2)CC1	21.9	-6.5
CC1=NN(c2ccc(Cl)c(Cl)c2)C(=O)/C1=C/c1ccc(C)c([N+](=O)[O-])c1	12.0	-0.1
Cc1cc(=O)oc2c3c(ccc12)OCN(c1ccc(Cl)cc1)C3	27.0	1.5
CSc1cccc(NC(=O)N2CCC(N3CCN(Cc4ccc(C)cc4)C3=O)CC2)c1	13.5	1.4
Cc1ccc2c(nc3s/c(=C\c4cccs4)c(=O)n32)c1C	-1.0	0.7
CCOc1ccc(C(O)=C2C(=O)C(=O)N(c3ncccn3)C2c2cccc([N+](=O)[O-])c2)cc1 (centres undefined)	5.5	-5.4
COc1ccc(/C=C2\C(=O)Nc3ccc(Br)cc32)cc1	48.0	-3.1
SMILES	mHTT CaM bind	Pf apPOL block
O=C(Nc1c2c(nn1-c1ccc(Cl)cc1)CSC2)c1cccs1	50.0*	-1.3
COc1cccc(C2C=C(c3ccc(C)cc3)Nc3ncnn32)c1OC (centres undefined)	31.0	-1.5
Cc1ncnc2c1CCC(=O)N2CCC1=CCCCC1	-13.7	3.7
Cc1cccc(-c2cc3n(n2)CCCN(C(=O)CCCc2ccccc2)C3)c1	55.8*	-8.6
N#CC1=C(N)SC(N)=C(C#N)C1c1ccc([N+](=O)[O-])s1	67.0*	.
CCOc1ccc2c(c1)-c1c(sn(-c3ccc(C(C)C)cc3)c1=S)C(C)(C)N2	76.4*	.
CSCc1nnc(NC(=O)c2ccc(S(=O)(=O)N3CCOCC3)cc2)o1	20.0	-17.2
CCN(CC)CCCNC(=O)CC(C(=O)N1CCc2ccccc21)n1ccnc1 (centres undefined)	-2.0	-5.3
CCOC(=O)c1c(NC=C2C(=O)OC(C)(C)OC2=O)sc2c1CCC(C)C2 (centres undefined)	-9.8	-1.8
CC(=O)Nc1ccc(-c2noc(C3CCCN(C(=O)c4cccc(C)c4)C3)n2)cc1 (centres undefined)	9.7	-1.0
CC(C)(C)C(=O)Nc1sc2c(c1C(=O)Nc1ccccn1)CCCC2	-6.1	-7.7
CCOc1ccccc1C1C(C#N)=C(N)Oc2cc(N(C)C)ccc21 (centres undefined)	61.0*	-5.0
COc1cc(C=Nc2cccc3c(=O)[nH][nH]c(=O)c23)c([N+](=O)[O-])cc1OC	13.0	-0.6
O=C(COc1ccc(Cl)cc1Cl)Nc1ccccc1F	-4.9	-3.7
COc1ccccc1NC(=O)c1c(NC(=O)c2ccccc2Cl)sc2c1CCCC2	-7.3	-3.4
O=c1/c(=C/c2ccccc2)sc2n1CN(c1cccc(Br)c1)CN=2	-13.0	-4.3
Cc1ccc(CN2CCc3nc(Nc4ccc5c(c4)OCCO5)ncc3C2)cc1	72.5*	-1.6
O=[N+]([O-])c1ccc2[nH]c3c(c2c1)CCCC3NC1CCN(CCc2ccccc2)CC1 (centres undefined)	100.3*	-1.4
CCOC(=O)COc1ccc2c(c1C)OC(=Cc1cc(OC)c(OC)c(OC)c1)C2=O	-6.0	-4.4
COc1ccc2oc(=Nc3ccc(F)cc3F)c(C(=O)NC(C)=O)cc2c1	2.0	-3.7
